Compound activity (PubChem BioAssay)
TGFb inhibitor – qHTS for Inhibitors of TGF-b; HepG2 CAGA-GFP TGF-b/SMAD3 reporter, GFP fluorescence, 18 h; TGF-beta stimulated, 500 pg/mL final; Potency, µM (highest dose often 46.1 µM), inactives show at the top dose activity, negative = inhibition, most hits filed as inhibitors; actives 1.2% (n = 410,000); also: potency is read from the fitted curve at half-maximal effect; % is scaled to controls: 0 for no effect and ±100 for the full control effect; nearly all actives have a fitted effect of over 65% in size
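HEPG2 CAGA-GFP cells (1000/well, DMEM with 1% FBS) were pre-incubated 2 h at 37 degrees C, given compound by pin tool, then stimulated with TGF-beta at 500 pg/mL final for 18 h before per-cell GFP fluorescence imaging.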
ATXN viability – Viability Counterscreen for Primary qHTS for Inhibitors of ATXN expression. actives 0.49% (n = 400,000). S2 cells (HEK-293 line with an ATXN2-luciferase reporter) viability, CellTiter-Fluor protease fluorescence, 24 h. Potency, µM (top dose mostly 56.7 µM), usual class: cytotoxic; also: potency is read from the fitted curve at half-maximal effect; nearly all actives have a fitted effect of over 40% in size
DRD3 agonist – qHTS of D3 Dopamine Receptor Agonist: qHTS | D(3) dopamine receptor (Homo sapiens), P35462 | D3R DiscoveRx beta-arrestin cells, luminescence, 90 min | max activation, % | actives 0.58% (n = 410,000) | AID 652048, 2013; in the data active = max activation above about 30%; also: 0% is about no effect
Target sequence (P35462 whole entry, looked up): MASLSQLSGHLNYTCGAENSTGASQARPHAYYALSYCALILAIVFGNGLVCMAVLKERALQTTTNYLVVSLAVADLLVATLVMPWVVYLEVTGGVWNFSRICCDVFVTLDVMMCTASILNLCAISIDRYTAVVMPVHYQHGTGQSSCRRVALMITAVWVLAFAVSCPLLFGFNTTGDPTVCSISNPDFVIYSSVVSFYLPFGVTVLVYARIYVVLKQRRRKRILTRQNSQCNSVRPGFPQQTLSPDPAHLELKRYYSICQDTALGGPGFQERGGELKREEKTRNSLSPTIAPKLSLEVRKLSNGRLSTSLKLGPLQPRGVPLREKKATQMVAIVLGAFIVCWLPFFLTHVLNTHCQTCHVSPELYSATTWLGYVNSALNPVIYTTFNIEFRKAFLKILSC
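Agonist mode: compounds and dopamine controls were applied to plated cells for 90 min at 37 degrees C after an overnight attachment at 1500 cells/well. Luminescent read-out followed 30 - 60 minutes at room temperature with DiscoveRx detection reagent.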
ATXN2 expr inh – Primary qHTS for Inhibitors of ATXN expression | AID 1745845, 2022 | Potency, µM (titrated, usually from 57 µM), for the others: at the highest dose activity change, negative = inhibition, usual class: inhibitors | actives 0.72% (n = 360,000) | HEK-293 ATXN2-luciferase reporter, luminescence, 24 h; also: potency is read from the fitted curve at half-maximal effect; % is scaled to controls: 0 for no effect and ±100 for the full control effect; nearly all actives have a fitted effect of over 55% in size
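ATXN2-luciferase reporter cells (luciferase flanked by upstream and downstream ATXN2 gene portions) were treated 24 h at 37 °C with compounds at up to 57 uM. SteadyGlo luminescence gave expression; GF-AFC fluorescence gave viability.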
DRD3 antagonist – qHTS of D3 Dopamine Receptor Antagonist: qHTS; D(3) dopamine receptor (Homo sapiens), P35462; D3R cells, DiscoveRx beta-arrestin luminescence, antagonist mode; active compounds read low; max response, negative = inhibition, %; actives 2.5% (n = 360,000); in the data active = max response below about -50%; inconclusive = no clear call, values can overlap the other calls; also: % is scaled to controls: 0 for no effect and ±100 for the full control effect
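Cells expressing the human receptor were seeded at 1500 cells/well, incubated overnight at 37 degrees C in 5% CO2, then exposed to library compounds with dopamine controls for 90 minutes at 37 degrees C before luminescent detection.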
HepG2 viability – qHTS for Inhibitors of TGF-b: Cytotox Counterscreen | HepG2 CAGA-GFP viability, ATP luminescence, 18 h | Potency, µM (highest dose often 46.1 µM), for the others: at the top dose activity change, negative = cytotoxicity, actives largely listed as cytotoxic | actives 0.76% (n = 410,000) | AID 588856, 2011; also: potency is read from the fitted curve at half-maximal effect
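CellTiter-Glo luminescence gave cytotoxicity after 18 hours at 37 degrees C. The cells were HepG2 CAGA-GFP in 1% FBS DMEM, stimulated with 500 pg/mL TGF-beta after compound addition. %Activity was normalised to no-cell wells (complete cell-killing) and DMSO (no toxicity), and curves were fitted and classified.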
* marks the source's active call; other numbers are inactive results; i = inactive; ? = inconclusive; / = no result given; ! = not confirmed by another sample. The list is not random: actives were taken first. Their share in the collection is about 4.7%. Unless noted, calls follow the shape of the dose curve; as a rule, active = well fitted curve in the direction sought with a large enough effect; inconclusive = small, poorly fitted or top-dose-only effect, or another doubt; inactive = no such curve, though single readings can be large; an effect the other way counts as inactive or inconclusive.

SMILES	TGFb inhibitor	ATXN viability	DRD3 agonist	ATXN2 expr inh	DRD3 antagonist	HepG2 viability
COC(=O)c1sccc1NC(=O)c1c(C)noc1C	-15.3%	i	1.2	-13.6%	18.2	-22.4%
CN(C)CC(=O)Nc1cc(C(F)(F)F)ccc1Cl	0.0%	i	-11.6	15.0%	-58.2*	-3.3%
CCOc1ccccc1NC(=O)c1c(NC(=O)COc2ccccc2)sc2c1CCCCC2	-0.1%	i	-19.6	-4.3%	/	-15.1%
Nc1c(N2CCCC2)cc(Cl)c2nonc12	10µM*	i	8.7	-19.7%	8.8	-96.5%
Oc1ccc(C=Cc2cc(O)cc(O)c2)cc1	/	/	/	59.2%	/	/
CCn1cc(C(=O)N2CCCC2)c(=O)c2cc(S(=O)(=O)N3CCC(C)CC3)ccc21	4.9%	i	-1.8	7.0%	3.3	13.6%
O=C(c1cccc(N2CCCC2=O)c1)N1CCC(Oc2cccc(CN3CCN(c4ccccn4)CC3)c2)CC1	/	14.1µM*	/	/	/	/
CN1CCN(C(=O)c2ccccc2NS(=O)(=O)c2ccc(F)cc2)CC1	0.0%	i	-22.6	-6.4%	-62.6*	-1.5%
CC(=O)n1c2ccccc2c2nc3ccccc3nc21	4.4%	i	11.1	43.5%	0.1	3.6%
NC(=O)CSc1ncnc2c1oc1ccccc12	-2.5%	i	-1.4	3.2%	-21.9	-0.3%
CC(C)=CCC[C@](C)(O)C1CC[C@]2(C)C1[C@H](O)CC1[C@@]3(C)CC[C@H](O[C@@H]4O[C@H](CO)[C@@H](O)[C@H](O)[C@H]4O[C@@H]4O[C@H](CO)[C@@H](O)[C@H](O)[C@H]4O)C(C)(C)C3CC[C@]12C (stereo partly specified)	12.0%	i	-19.0	-24.0%	-61.5*	1.6%
CC(NC(=O)C1CCCN1S(=O)(=O)c1ccc2c(c1)n(C)c(=O)c(=O)n2C)c1ccccc1 (stereo unspecified)	-1.8%	i	-9.7	-0.8%	-2.5	-28.8%
O=C(c1cccc(Cl)c1)c1nn(-c2ccccc2)c(=O)cc1C(F)(F)F	-9.4%	?	-15.6	25.1µM*	-5.2	8.7%
O=C(CCNC(=O)Cn1cnc2ccccc2c1=O)NCC1COc2ccccc2O1 (stereo unspecified)	0.0%	i	5.7	-3.4%	-57.9*	12.6µM*
COCC(=O)Nc1cc(C(=O)N2CCN(C3CCCC3)C(=O)C2)c2c(c1)nc(-c1ccncc1)n2C	/	i	/	/	/	/
N=C1N=C(N)c2cc3ccccc3cc21	/	31.6µM*	4.4	17.8µM*	/	/
CCCS(=O)(=O)c1nc(S(=O)(=O)c2ccc(C)cc2)c(N2CCN(C)CC2)s1	-7.1%	i	-17.0	9.8%	-61.0*	-2.5%
CNc1ccc(Br)cc(C(=O)/C=C/c2ccc(OC)cc2)c1=O	9.0%	i	-24.8	?	?	-18.9%
CNc1ccc(Br)cc(C(=O)/C=C/c2ccc3c(c2)OCO3)c1=O	?	i	3.3	?	1.7	-1.3%
Cc1nc(-c2ccc(NC(=O)C(C)(C)C)cc2)c(-c2ccccc2)o1	11.4%	i	11.3	-0.5%	20.8	-12.0%
C#CCOCCOCCOCCNc1nc(N2CCN(C(=O)Cn3cc(CCO)nn3)CC2)nc(N2CCN(C(=O)[C@H]([C@@H](C)CC)n3cc(CCCN=C(N)N)nn3)CC2)n1	-30.3%	i	52.8*	7.0%	-2.9	0.0%
O=C(NCCN1C(=O)S/C(=C\c2ccc(Cl)c([N+](=O)[O-])c2)C1=O)C1=COCCO1	17.8µM*	/	-7.8	?	-55.2*	22.4µM*
CCC(=NN=C(CC)c1ccccc1O)c1ccccc1O	2.0%	i	44.9*	1.7%	27.3	11.9%
COc1ccc(/C=C/c2ccccn2)cc1	?	/	/	/	/	-53.3%
Cn1c(CN2CCCCC2)nc2cc(NS(=O)(=O)c3ccc(Cl)cc3)ccc21	-11.0%	i	-31.8	-4.2%	-64.8*	-10.0%
SMILES	TGFb inhibitor	ATXN viability	DRD3 agonist	ATXN2 expr inh	DRD3 antagonist	HepG2 viability
Cc1ccc(NC(=O)Cc2c(C(=O)O)c(C)cn2C)cc1Cl	1.9%	i	6.6	11.0%	/	4.9%
COc1ccc(-c2cc3nc(C)cc(N4CCN(C(=O)c5ccoc5)CC4)n3n2)cc1	17.0%	i	8.0	-16.8%	27.3	-9.6%
CC(C)(C)S(=O)N1Cc2cc(C(=O)NCc3ccc4c(c3)OCO4)nc(-c3cccc(-c4cc5ccccc5o4)c3)c2[C@@H]1CCO (stereo partly specified)	?	/	13.5	22.4µM*	0.0	-65.0%
CCOC(=O)C(C(=O)OCC)c1cc(Br)c2noc3c2c1C(=O)c1ccccc1-3	6.31µM*	20µM*	-18.9	11.2µM*	-101.6*	-52.8%
C=C1CC(Cn2cc(Br)c(=O)[nH]c2=O)(c2ccc(-c3ccccc3)cc2)OC1=O (stereo unspecified)	4.47µM*	?	-4.1	28.2µM*	-89.0*	7.08µM*
Cc1ccc(OCCNC(=O)[C@H]2O[C@@H](n3ccc(N)nc3=O)[C@H](O)[C@@H]2O)cc1C	5.7%	i	-3.6	8.3%	3.9	4.7%
OCCN1CCN(CC/C=C2/c3ccccc3CSc3ccccc32)CC1	?	i	-22.2	/	-104.6*	-60.3%
Cc1ccc(C)c(N=Nc2ccc(O)c3ncccc23)c1	0.9%	?	-5.9	?	?	-15.7%
Cc1ccc(C)c(N2CCN(C(=O)c3ccc4nc(-c5ccco5)c(-c5ccco5)nc4c3)CC2)c1	-18.2%	i	33.6*	-32.2%	37.5	-4.8%
OC(C[n+]1c(Cl)ccc2ccccc21)c1ccccc1 (stereo unspecified)	-3.2%	/	/	/	/	3.1%
Nc1ccc(/C=C/c2ccc3ncccc3c2)cc1	?	i	6.8	/	12.1	7.08µM*!
O=C(NCc1ccc(Cl)cc1)C1C2C=CC3(CN(Cc4cccnc4)C(=O)C13)O2 (stereo unspecified)	3.7%	i	2.8	-1.9%	7.6	12.2%
COc1ccc(C2CC(c3ccccc3)=NN2c2ccc(C(N)=O)cc2)cc1 (stereo unspecified)	15.8µM*	/	3.6	-23.0%	26.8	-58.2%
CSc1sccc1/C=N/O	17.7%	i	13.9	-7.1%	-55.0*	8.7%
Cc1ccc(NC(=S)N(CCCN2CCCC2)Cc2cccn2Cc2ccc(Cl)cc2)cc1C	17.8µM*	i	-18.2	-25.4%	-26.0	11.2µM*
CCN(CC)c1cc(C)c2cc(NC(=O)c3ccc(F)cc3Cl)ccc2n1	0.0%	?	6.7	?	/	-26.7%
COc1ccc(CCNC(=O)CS(=O)(=O)Cc2nc(-c3cccc(Cl)c3)oc2C)cc1OC	-28.8%	i	2.2	4.2%	/	-5.4%
CCOC(=O)c1ccc(NC(=O)C2=C(C)C(=O)OC23CCN(C(C)=O)CC3)cc1	0.0%	/	5.0	/	/	-14.0%
CC(=NNC(=S)Nc1ccccc1Cl)c1ccccn1	?	?	1.9	?	20.1	2.8%
Oc1c(Br)cc(Br)cc1/C=N/n1c(-c2ccccc2)n[nH]c1=S	?	i	-3.6	/	-51.1*	-17.4%
